Drawing on PubChem BioAssay, this text covers inhibition for 40 molecules.

Active and inactive are the calls of the source. The rule behind the calls is not given here.

Sequence of Pantothenate synthetase (Mycobacterium tuberculosis (strain ATCC 25618 / H37Rv)) (P9WIL5 whole entry, looked up): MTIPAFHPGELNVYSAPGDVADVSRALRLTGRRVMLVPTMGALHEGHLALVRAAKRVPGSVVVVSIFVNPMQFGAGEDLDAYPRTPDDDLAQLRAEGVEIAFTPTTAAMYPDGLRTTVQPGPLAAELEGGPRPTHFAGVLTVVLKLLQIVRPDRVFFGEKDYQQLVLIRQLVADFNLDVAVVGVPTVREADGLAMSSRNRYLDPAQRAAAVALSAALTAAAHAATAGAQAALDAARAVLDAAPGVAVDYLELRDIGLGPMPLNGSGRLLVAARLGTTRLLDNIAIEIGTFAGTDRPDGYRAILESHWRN

The experiment concerns the target Pantothenate synthetase (Mycobacterium tuberculosis (strain ATCC 25618 / H37Rv)) (UniProt P9WIL5). As to the kind of experiment: Recombinant Mtb pantothenate synthetase (PanC) inhibitors, coupled enzyme, confirmatory (AID 375).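 Note: 0% = full reaction with vehicle and 100% = no enzyme background.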 Conditions: coupled enzyme assay; at 10 µM, hits give high values.
For `CC(=O)CCc1c(C)[nH]c2ccccc2c1=O`, the inhibition was 1% (inactive).

Consider `COc1cccc(NC(=O)C2C3C=CC4(O3)C2C(=O)N(C(C)C)C4C(=O)NC2CCCCC2C)c1` (stereo not given), for which the inhibition was 2% (inactive).

Turning to `Oc1ccc(Nc2nc(-c3ccc(O)cc3)cs2)cc1`, the inhibition is 2% (inactive).

With `Nc1nc(NCc2ccco2)nn1-c1ccccc1`, the inhibition was 0% (inactive).

Turning to `CCOc1ccc(-c2nc(C#N)c(NCc3ccc4c(c3)OCO4)o2)cc1`, the inhibition was 3% (inactive).

Take `O=C(O)CCN1C(=O)c2ccccc2C1=O`: the inhibition was 6% (inactive).

Regarding `CCC(C)OC(=O)c1[nH]c2c(c1C)C(=O)CC(c1ccc(N(C)C)cc1)C2` (stereo not given), the inhibition is 0% (inactive).

As for `CCOC(=O)C1=C(CC)Nc2ccccc2N=C1NC(=O)Cn1cnc2ccccc2c1=O`, the inhibition is 0% (inactive).

Regarding `CCOC(=O)N1CCC(n2c(=S)[nH]c3cc(OC)c(OC)cc3c2=O)CC1`, the inhibition is 2% (inactive).

Consider `CC1(C)NC(=O)N(CN2C(=O)NC(C)(C)C2=O)C1=O`, for which the inhibition is 0% (inactive).

Consider `Cn1c(=O)c2c(nc(CN3CCCCC3)n2CCc2ccccc2)n(C)c1=O`, for which the inhibition was 1% (inactive).

Consider `c1ccc(-n2ncc3c(NCc4cccs4)ncnc32)cc1`, for which the inhibition is 0% (inactive).

Regarding `O=C(O)CCc1ccc(-c2cccs2)n1NC(=O)c1ccccc1Br`, the inhibition is 0% (inactive).

As for `COc1ccc(C(=O)Nc2ccc(S(=O)(=O)Nc3nccnc3OC)cc2)cc1OC`, the inhibition was 0% (inactive).

`Cc1cc(Cl)ccc1OCCCC(=O)NO`: the inhibition is 0% (inactive).

Regarding `Cc1ccc(OCC(O)Cn2c(NCCc3ccccc3)nc3c2c(=O)[nH]c(=O)n3C)cc1` (stereo not given), the inhibition is 0% (inactive).

Regarding `CCOC(=O)C1CCCN(C(=O)c2cn(C)c(=O)c3cc(OC)c(OC)cc23)C1` (stereo not given), the inhibition was 0% (inactive).

Take `O=C(O)C1CC(=O)N(Cc2ccccc2)C1` (stereo not given): the inhibition was 1% (inactive).

As to `COc1nc(NCCc2ccc(OC)c(OC)c2)nc(NC(C)(C)CO)n1`, the inhibition was 0% (inactive).

For the molecule `Cc1nc(NCc2ccccn2)c2ccccc2n1`, the inhibition was 7% (inactive).

In the case of `COc1ccc(OC)c(NC(=O)CSc2ncccc2C(=O)O)c1`, the inhibition is 0% (inactive).

For the molecule `COc1cc(N=c2ssnc2Cl)cc(OC)c1`, the inhibition was 1% (inactive).

In the case of `Cc1ccc2c(C)nc(Nc3nc(CSc4nnnn4-c4ccccc4)cc(=O)[nH]3)nc2c1`, the inhibition was 11% (inactive).

In the case of `Cc1ccc(NC(=O)COC(=O)c2ccn(C)n2)cc1`, the inhibition is 0% (inactive).

In the case of `CN(Cc1cccs1)C(=O)CCc1ccc(S(=O)(=O)N2CCOCC2)cc1`, the inhibition is 1% (inactive).

For the molecule `CC1=C(C)C(=O)NC(Nc2nc(C)c3cc(C)cc(C)c3n2)N1` (stereo not given), the inhibition was 0% (inactive).

Take `Cc1c(C(=O)Nc2cnccn2)oc2ccccc12`: the inhibition is 1% (inactive).

Regarding `CC(=O)N1C(=O)C2(Nc3ccccc3N2)c2ccccc21`, the inhibition is 1% (inactive).

In the case of `O=C(Nc1cccc2ccccc12)N1CCN(c2ccccc2)CC1`, the inhibition is 3% (inactive).

`O=C(NC1CCCCC1)C(c1ccco1)N(Cc1cccnc1)C(=O)C1COc2ccccc2O1` (stereo not given): the inhibition was 2% (inactive).

For `CCCN1C2CCCC1CC(NC(=O)c1ccccc1F)C2` (stereo not given), the inhibition is 2% (inactive).

For `O=C1c2ccccc2C(Nc2ccc3c(c2)OCCO3)N1Cc1ccco1` (stereo not given), the inhibition was 0% (inactive).

On to `Cc1ccc(-c2nnc(SC(C)C#N)n2N)cc1` (stereo not given), for which the inhibition was 3% (inactive).

Turning to `CCn1c(SCC(=O)NCCc2ccc(Cl)cc2)nnc1-c1cccs1`, the inhibition is 1% (inactive).

On to `O=c1c2c3c(sc2n2cnnc2n1CCc1ccccc1)CCCC3`, for which the inhibition was 5% (inactive).

As for `Cn1c(SCc2nnc3n2CCCCC3)nc2ccccc21`, the inhibition was 0% (inactive).

In the case of `c1ccc2c(c1)CNC1(CCCCC1)C2`, the inhibition was 3% (inactive).

In the case of `CCCCOc1ccc(N(CC(=O)NC2CCCC2)C(=O)CCC(=O)Nc2ccccn2)cc1`, the inhibition is 0% (inactive).

In the case of `COCCCNC(=O)CCc1nc2cccnc2n1Cc1ccc(OC)cc1`, the inhibition is 0% (inactive).

In the case of `Cc1occc1C(=O)Nc1cccnc1`, the inhibition is 16% (inactive).
